Screening results (PubChem)
An excerpt weighted towards active compounds, which were near 7.9% of everything screened.
SW480 rereplic: A quantitative high throughput screen for small molecules that induce DNA re-replication in SW480 colon adenocarcinoma cells. SW480 DNA re-replication, Hoechst DNA content imaging, 48 h. Potency, µM (highest dose often 46.1 µM), inactives show at the highest dose re-replication activation, actives largely listed as activators. 340,000 tested, 1.8% active; further: % of control where 0% means no effect; nearly all actives have a fitted effect of over 55% in size
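Image-based DNA-content assay: after two days of treatment, nuclei were labelled with the DNA dye Hoechst and imaged, and hits were compounds raising the count of nuclei showing high fluorescence intensity.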
KB-3-1 cytotox: qHTS assay for MDR1-selective chemotherapeutics: Primary screen using the parental adenocarcinoma cell KB-3-1. KB-3-1 viability, CellTiter-Glo ATP luminescence, 72 h. Potency, µM (series often up to 46.1 µM), usual class: cytotoxic. 400,000 tested, 1.4% active; further: on the % scale 0 is the no-effect control and ±100 the full control effect; nearly all actives have a fitted effect of over 60% in size
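Parental KB-3-1 adenocarcinoma cells in phenol-red-free DMEM with 10% FBS were pin-treated with compounds at several concentrations, incubated 72 h at 37 °C, and viability read by CellTiter-Glo luminescence; concentration-effect curves were fitted after normalization.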
MCF10A rerep: A quantitative high throughput screen for small molecules that induce DNA re-replication in MCF 10a normal breast cells | Potency, µM (highest dose often 46.1 µM), inactives show at the highest dose activity, positive = re-replication, most hits filed as activators | MCF 10A DNA re-replication, Hoechst nuclear intensity, 48 h | 350,000 tested, 2.9% active; further: % of control where 0% means no effect; nearly all actives have a fitted effect of over 50% in size
HT1080 IDH1KD tx: qHTS for induction of synthetic lethality in tumor cells producing 2HG: qHTS for the HT-1080-IDH1KD cell line; HT-1080 IDH1 knockdown viability, ATP luminescence, 48 h; Potency, µM (series often up to 46.1 µM), inactives show at the highest dose activity, negative = toxicity, most hits filed as cytotoxic; 360,000 tested, 2% active;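 further: 0% = DMSO wells and -100% = cell-free medium wells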
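Viability of IDH1-knockdown HT-1080 fibrosarcoma cells was assessed by CellTiter-Glo after 48 h at 37 °C with titrated compound; concentration-effect curves were classified by fit quality and response size.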
KB-V1 MDR tox: qHTS assay for MDR1-selective chemotherapeutics: Primary screen using the drug-selected MDR subline cells KB-V1. 400,000 tested, 3.4% active. Potency, µM (titrated, usually from 46.1 µM), hits mostly cytotoxic. KB-V1 MDR cells viability, CellTiter-Glo, 72 h. AID 1347076, 2019; further: on the % scale 0 is the no-effect control and ±100 the full control effect; nearly all actives have a fitted effect of over 60% in size
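Cells of the MDR subline KB-V1 are plated, dosed with compound at multiple concentrations, and incubated 72 h at 37 degrees C; CellTiter-Glo is then added and luminescence read after 10 min.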
HT1080NT lethal: qHTS for induction of synthetic lethality in tumor cells producing 2HG: qHTS for the HT-1080-NT fibrosarcoma cell line | HT-1080-NT fibrosarcoma viability, CellTiter-Glo ATP luminescence, 48 h | Potency, µM (titrated, usually from 46.1 µM), inactives show at the top dose activity, negative = less viability, usual class: cytotoxic | 360,000 tested, 1.6% active;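 further: NT is the 2HG producing partner of a matched IDH1 knockdown line; 0% = DMSO-treated cells and -100% = media-only wells without cells; nearly all actives have a fitted effect of over 55% in size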
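Fibrosarcoma NT cells, 750 per well in 5% FBS RPMI, were exposed to compound for 48 hours. Viability: CellTiter-Glo luminescence.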
* hit, by the source's call; i = inactive; ? = inconclusive; nt = not tested or not shown; [ ] = another dose, or the depositor's remark. The call rests on the fitted dose curve; in most records, active means well fitted curve in the direction sought with a large enough effect; inconclusive means small, poorly fitted or top-dose-only effect, or another doubt; inactive means no such curve, though single readings can be large; an effect the other way counts as inactive or inconclusive. Potency means the concentration at half of the fitted maximal effect.

SMILES | SW480 rereplic | KB-3-1 cytotox | MCF10A rerep | HT1080 IDH1KD tx | KB-V1 MDR tox | HT1080NT lethal
CSc1ccc(CN2CCC(C)(Oc3ccccc3)C2)cc1 (centres undefined) | nt | i | nt | -19% | i | ?
CCC(CC)C(=O)Nc1nnc(S(=O)(=O)N2CCCc3ccccc32)s1 | 0% | i | 4% | -8% | i | 0%
COc1ccccc1N1CCN(C(=O)CN(Cc2ccccc2)S(C)(=O)=O)CC1 | 2% | i | 7% | -7% | 10µM* | -5%
O=S(=O)(NC(=S)c1ccccc1)c1ccccc1 | -8% | ? | 1% | 24% | i | ?
C[C@]12c3[nH]c4cc(-c5ccco5)ccc4c3CCN1C(=O)[C@@H](CC(=O)NCCCn1ccnc1)C[C@@H]2C(=O)N1CCCCC1 | 0% | i | -21% | -7% | i | -3%
Cc1cc(N2CCCC(C(=O)Nc3ccc4c(c3)CCC4)C2)n2ncnc2n1 (centres undefined) | 2% | ? | 4% | ? | 4.6µM* | -4%
CC(C)c1ccc(/C=C/c2[nH]c(=O)[nH]c(=O)c2[N+](=O)[O-])cc1 | -6% | i | 18µM* | ? | i | -2%
OCc1nc2ccccc2[nH]1 | nt | ? | nt | nt | i | nt
COC(=O)CSc1nnc(-c2ccccn2)n1Cc1ccco1 | -3% | i | 0% | 9% | i | 4%
Cc1nc2ccccc2n1/N=C/c1ccc([N+](=O)[O-])o1 | 6% | i | 2% | 10µM* | i | 13µM*
CCCCC(=O)OC1CCC2C3CCc4cc(O)ccc4C3CCC12C (centres undefined) | ? | i | ? | ? | ? | ?
CCc1ccc2occ(CC(=O)Nc3c(C(=O)c4ccc(C)cc4)oc4ccccc34)c2c1 | nt | i | nt | nt | i | nt
COC1C=CC=C(C)C(=O)NC2=CC(=O)C(N)=C(CC(C)CC(OC)C(O)C(C)C=C(C)C1OC(N)=O)C2=O (centres undefined) | 0.23µM* | i | 64% | 0.041µM* | i | ?
Cc1ccc2nc(NC(=O)c3cccc(-c4cc5ccccc5oc4=O)c3)sc2c1 | -2% | i | 17% | ? | ? | ?
CN(CC(=O)Nc1ccc(N2CCOCC2)cc1)C(=O)CCc1cc(C(C)(C)C)c(O)c(C(C)(C)C)c1 | 2% | i | 19% | -19% | 3.7µM* | -17%
CCc1cnc(Nc2nc(C(N)c3ccccc3Cl)cs2)nc1 (centres undefined) | nt | i | nt | -1% | ? | -22%
C=C(C)C(=O)OCC(O)COc1ccc(C(C)(C)c2ccc(OCC(O)COC(=O)C(=C)C)cc2)cc1 (centres undefined) | 18% | i | -36% | ? | ? | ?
Cc1cccc(NC(=S)NCC(C)CSc2ccc(Cl)cc2)c1 (centres undefined) | ? | ? | 18µM* | ? | ? | ?
COC(=O)[C@@H](CC(C)C)NS(=O)(=O)N(Cc1ccccc1)[C@@H](CC(C)C)C(=O)OC | 6% | ? | ? | 3% | ? | 1%
CCCN(C(=O)Cc1nc(-c2ccc(OC)cc2)no1)c1ccccc1C | nt | i | nt | nt | i | nt
COC(=O)[C@@]12C[C@@H](CC(=O)NCCc3ccccc3OC)C(=O)N(Cc3ccco3)C1=CCC(C)(C)C2 | nt | i | nt | ? | 15µM* | ?
Cn1cc(C(=O)N/N=C/C(Br)=C/c2ccccc2)ccc1=O | ? | ? | 26µM* | ? | i | 21µM*
CC1COc2ccccc2N1C(=O)c1ccc(Cl)cc1 (centres undefined) | -3% | i | 2% | 6% | i | 2%
COc1ccc([C@H]2C[C@H](n3cc(-c4ccc(F)cc4)nn3)[C@@H](O)CN2Cc2cccs2)cc1 | nt | i | nt | 2% | i | 4%
COc1ccc(OC)c(S(=O)(=O)Nc2ccc(-c3ccc4nncn4n3)cc2)c1 | 8% | 18µM* | ? | 16µM* | i | 23µM*
SMILES | SW480 rereplic | KB-3-1 cytotox | MCF10A rerep | HT1080 IDH1KD tx | KB-V1 MDR tox | HT1080NT lethal
COc1ccc(CNC(=O)Cn2cnc3c(NCc4ccccc4)ncnc32)cc1 | 13µM* | 10µM* | ? | 16µM* | i | 15µM*
CCOc1ccc2[nH]c(=O)c(CN(Cc3ccco3)C(CC)c3nnnn3Cc3ccccc3)cc2c1 (centres undefined) | 21% | ? | 13% | ? | ? | -24%
C#CCOCCOCCOCCNc1nc(N2CCN(C(=O)Cn3cc(CC(C)O)nn3)CC2)nc(N2CCN(C(=O)[C@H]([C@@H](C)CC)n3cc(CCCCN)nn3)CC2)n1 (some centres undefined) | -23%[9.22 µM] | i | -10% | 4% | i | 16%
CC1CCc2c(sc(NC(=O)COC(=O)c3ccc(NC(=O)CC#N)cc3)c2C#N)C1 (centres undefined) | -402% | i | 3% | 8% | i | -9%
O=C(CCNS(=O)(=O)c1ccc2c(c1)CCCC(=O)N2)NCc1ccccc1Cl | nt | i | nt | nt | i | nt
Cc1nn2c(N3CCN(C(=O)c4ccco4)CC3)cc(C(C)(C)C)nc2c1-c1ccccc1 | -6% | ? | -3% | -5%[9.24 µM] | 18µM* | -5%
COc1ccc(OC)c(S(=O)(=O)N2CCCCC2C(=O)N2CCN(c3ccccn3)CC2)c1 (centres undefined) | ? | i | -22% | 15% | 9.2µM* | 2%
CS(=O)(=O)N(CC(=O)NCCSC1CCCCC1)c1cccc(F)c1 | -6% | i | ? | 4% | 15µM* | 10%
COc1ccc(S(=O)(=O)n2nc(C)cc2C)cc1OC | -19% | i | 2% | 3% | i | -7%
COc1ccc(C)cc1NC(=O)c1nnn(Cc2cccc(C(F)(F)F)c2)c1N | 11% | ? | 2.1µM* | ? | i | -25%
CC(=O)Nc1cccc(OCCCNC(=O)c2ccc(C(C)(C)C)cc2)c1 | 4% | ? | 0% | 15µM* | i | ?
CCOc1cc(CNCCO)cc(Br)c1OCc1ccc(Cl)cc1Cl | ? | ? | ? | 21µM* | ? | ?
COc1ccc(NS(=O)(=O)CC23CCC(CC2=O)C3(C)C)cc1 (centres undefined) | -3% | i | 6% | 4% | ? | 0%
O=C(Cn1ccc(C(F)(F)F)n1)N=Nc1c(O)[nH]c2ccccc12 | 2% | i | 0% | -8% | i | -21%
CC(=O)c1ccccc1NC(=O)c1ccc2c(c1)NC(=O)C(C)S2 (centres undefined) | -15% | ? | ? | -8% | ? | -29%
